From PubChem BioAssay
Hits are enriched below; roughly 3.6% of the tested compounds scored in any of these assays.
PMP22 txn: PMP22 gene transcription modulation; hit rate 2% among 43,000; Potency, µM (titrated, usually from 57.5 µM), for inactives: top-dose activity change, negative = inhibition, hits mostly inhibitors; AID 1508649; S16 Pmp22-F2sN Schwann cells, FLuc/NLuc coincidence luminescence, 24 h; active = clear falling dose curves in both reporters; inconclusive = both reporters move, but less clearly or upward; inactive = either reporter flat; the % is the NLuc reporter signal; also: % is scaled to controls: 0 for no effect and ±100 for the full control effect
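Schwann cells carrying the coincidence reporter were exposed to library compounds for 24 h at 37C, then lysed and read for FLuc and, after quenching, NLuc luminescence on a CCD imager.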
mTORC1 inh: reduces mTORC1 signaling in Tsc2 and p53 null MEF cells. Potency, µM (series often up to 38.3 µM), for inactives: at the highest dose activity change, negative = inhibition, usual class: inhibitors. hit rate 0.78% among 44,000. Tsc2-/- p53-/- MEF, phospho-rpS6 immunofluorescence/PI, 24 h;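 also: plate controls were DMSO for no effect and rapamycin for full effect; nearly all actives have a fitted effect of over 50% in size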
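Read-out: phospho-S6 Alexa-488 intensity over PI intensity per well, scored as % active cells using thresholds from rapamycin (7.5 nM) and DMSO controls. Tsc2-/-, p53-/- MEFs exposed to compound for 24 h; PI cell count recorded as viability.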
HTT promoter inh: HTT promoter inhibition | HEK293 HTT promoter firefly luciferase reporter, 24 h | Potency, µM (top dose mostly 57.5 µM), without a hit: at the top dose activity change, negative = inhibition, hits mostly inhibitors | hit rate 0.93% among 48,000; also: nearly all actives have a fitted effect of over 50% in size
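Quantitative HTS used concentration series of up to 57.5 uM final on HEK293 luciferase reporter cells, 24 h at 37 degrees C. Readout was Dual-Glo firefly luminescence.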
S16 viability: toxic to S16 Pmp22-F2sN Schwann cells; S16 Pmp22-F2sN Schwann cells (luciferase reporters placed in the Pmp22 gene) viability, CellTiter-Glo, 24 h; Potency, µM (highest dose often 57.5 µM), for the others: at the top dose activity change, negative = cytotoxicity, hits mostly cytotoxic; hit rate 0.48% among 43,000; AID 1508642; also: % is scaled to controls: 0 for no effect and ±100 for the full control effect; nearly all actives have a fitted effect of over 65% in size
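S16 Schwann cells carrying the Pmp22-F2sN reporter, seeded in 1536-well format, were exposed to library compounds for 24 h at 37C. Viability was read as CellTiter-Glo luminescence after 15 min at room temperature.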
HTT-AS promoter: activators of huntingtin-antisense promoter activity | HEK293 HTT-AS promoter firefly luciferase reporter, 24 h; response scale: percent change from vehicle, -100% = no light | hit rate 0.24% among 48,000 | Potency, µM (top dose mostly 57.5 µM), for the others: top-dose activity change, positive = activation, most hits filed as activators | AID 1508624; also: nearly all actives have a fitted effect of over 55% in size
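Firefly luciferase signal from promoter-reporter HEK293 cells was scaled between vehicle (0%) and zero RLU (-100%). Compounds were tested at final concentrations of up to 57.5 uM over 24 h at 37 degrees C. PTC124 at 50 uM final served as control inhibitor.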
Starred values were filed as active, the others as inactive; ? = inconclusive; nt = no result given. Unless noted, calls follow the shape of the dose curve; as a rule, active = well fitted curve in the direction sought with a large enough effect; inconclusive = small, poorly fitted or top-dose-only effect, or another doubt; inactive = no such curve, though single readings can be large; an effect the other way counts as inactive or inconclusive. Potency is read from the fitted curve at half-maximal effect.

SMILES | PMP22 txn | mTORC1 inh | HTT promoter inh | S16 viability | HTT-AS promoter
CC(C)COc1ccc(C(=O)NCC2(N3CCN(C)CC3)CCCCC2)cc1 | ? | 16µM* | -10% | ? | -16%
CC(=O)c1ccc(N2CCN(c3ncnc4onc(C)c34)CC2)cc1 | ? | 0% | 4.5µM* | ? | -58%
O=C(Nc1nnc(-c2ccco2)o1)c1cc(-c2ccccc2)nc2ccccc12 | nt | nt | -10% | nt | -11%
C=C[C@@H]1CN2CCC1C[C@@H]2C(O)c1ccnc2ccc(OC)cc12 (stereo partly drawn) | nt | nt | -4% | nt | -12%
CCOC(=O)c1c(C)n(-c2ccccc2)c2ccc(OC(=O)c3cccc(Cl)c3)cc12 | -16% | -5% | 2% | ? | -4%
Cc1ccc(/C=C/c2nc3ccccc3[nH]2)cc1 | ? | 14% | -68% | 16µM* | -72%
COc1ccc(CNS(=O)(=O)c2cc(Br)cc3c2N(C(C)=O)C(C)C3)cc1 (stereo not drawn) | -41% | -9% | -19% | 6% | -20%
CC1CCN(c2nc3ccc(C(=O)NCc4ccc(Cl)cc4)cc3s2)CC1 | 10% | -3% | 0.25µM* | -7% | -79%
Cc1ccc(Cl)cc1Nc1nn2c(=O)c3ccc(C(=O)NC(C)c4ccccc4)cc3nc2s1 (stereo not drawn) | 7.6µM* | -12% | ? | ? | -36%
CCOC(=O)c1ccc(NS(=O)(=O)c2cc(Br)cc3c2N(C(C)=O)C(C)C3)cc1 (stereo not drawn) | ? | 1% | 16µM* | 0% | -52%
Cc1ccc(C)c(NS(=O)(=O)c2ccc3c(c2)CCCN3C(=O)C2CCC2)c1 | ? | -2% | ? | ? | -35%
Cc1c2cnn(CC(=O)N3CCN(c4ccc(F)cc4)CC3)c(=O)c2c(C)n1Cc1ccc(F)cc1 | ? | 3% | ? | -21% | -23%
COc1ccc(NS(=O)(=O)c2ccc3c(c2)CCN3C(=O)C2CC2)cc1OC | ? | -6% | 4µM* | ? | -91%
Cc1nn(-c2ccccc2)c2c1N(CCCC(=O)NCc1ccc(OC(C)C)cc1)C(=O)CS2 | ? | 0% | 14µM* | 10µM* | -43%
COc1ccc2nc(NC(=O)c3nc(SC(C)C)ncc3Cl)sc2c1 | 1% | -4% | -2% | 4% | -9%
CSc1ccc(C(=O)Nc2ccc(-c3nc4ccccc4s3)c(O)c2)cc1 | -33% | 0% | -3% | 1% | -14%
COc1ccc(NC(=O)CSc2nc(-c3ccco3)cc(C(F)(F)F)n2)cc1OC | ? | -17% | 2.2µM* | ? | -91%
COc1ccc(CNC(=O)C2CCN(c3nc4ccc(C)cc4[nH]3)CC2)cc1 | -2% | 13µM* | -4% | 0% | 0%
NS(=O)(=O)c1ccc(Nc2nc(OCC3CCCCC3)c3[nH]cnc3n2)cc1 | nt | nt | -16% | nt | 2%
CCCCN(C)C(=O)C1CCCN(c2ncnc3onc(C)c23)C1 (stereo not drawn) | ? | -8% | 1.8µM* | -24% | -45%
Cc1cc(C)c(S(=O)(=O)NCC(c2cccs2)S(=O)(=O)c2ccccc2)c(C)c1 (stereo not drawn) | ? | ? | -29% | 13µM* | -39%
CCOc1ccc(NC(=O)Cc2ccc(NC(=O)N3CCCCc4ccccc43)cc2)cc1 | -10% | -4% | -31% | 14µM* | -16%
Cc1ccc([C@@H]2O[C@H](CO)[C@@H](O)[C@H](O)[C@@H]2O)cc1Cc1ccc(-c2ccc(F)cc2)s1 | nt | nt | -15% | nt | -24%
CCCCCN(CCC12CC3CC(CC(C3)C1)C2)C(=O)NCCCc1ccncc1 | nt | nt | -5% | nt | -6%
COc1ccc(NC(=O)c2ccc3c(=O)n4nc(Nc5ccccc5C)sc4nc3c2)cc1 | ? | -3% | -21% | 11% | -16%
CC(Sc1ncc(S(=O)(=O)c2ccc(C(C)C)cc2)c(N)n1)C(=O)Nc1ccccc1 (stereo not drawn) | ? | -8% | 32µM* | 5% | -47%
COc1ccc(/C=C(\NC(=O)c2ccccc2)C(=O)NC2CCCCC2)cc1 | -11% | -3% | -4% | -2% | -9%
CCOc1ccccc1CNCc1cccn1-c1nnc(N2CCN(c3ccccc3)CC2)s1 | ? | ? | 25µM* | ? | -46%
